Assay outcomes: PubChem BioAssay, National Center for Advancing Translational Sciences (NCATS)
Hits are enriched below; roughly 2.5% of the tested compounds scored in any of these assays.
aSyn yeast inh: inhibitors of alpha-synuclein toxicity in yeast | 0.14% of 370,000 active | AID 652106 | Yeast expressing alpha-synuclein, growth rescue, BacTiter-Glo, 24 h | Potency, µM (series often up to 46.1 µM), without a hit: at the top dose growth rescue (activation), hits mostly activators; further: potency means the concentration at half of the fitted maximal effect; % of control where 0% means no effect; nearly all actives have a fitted effect of over 65% in size
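Screening used galactose-induced yeast with toxic alpha-synuclein levels, exposed to compound for 24 hr at 30 deg C. Cell growth, read with BacTiter-Glo luminescence, gave the measured signal.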
TDP43 rescue: TDP-43 toxicity inhibition in yeast | TDP-43 expressing yeast growth rescue, BacTiter-Glo, 24 h | Potency, µM (highest dose often 46.1 µM), for the others: at the top dose growth rescue (activation), hits mostly activators | 1.8% of 410,000 active; further: potency means the concentration at half of the fitted maximal effect; % of control where 0% means no effect; nearly all actives have a fitted effect of over 50% in size
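Galactose-induced TDP-43 yeast, OD600=0.02, compound pinned; 24 hr, 30 deg C; BacTiter-Glo luminescence for growth. Inhibitors of TDP-43 toxicity read as activators.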
pAkt inh: inhibitors of Akt phosphorylation; Neuro2A IGF-stimulated pAkt S473 HTRF, 20 min; stronger effect = lower value; activity change, % for hits at 50 µM; 0.32% of 360,000 active; AID 651550; in the data active means activity change below about -80%; inconclusive means mostly about -51% to -80%; further: on the % scale 0 is the no-effect control and ±100 the full control effect
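Neuro2A cells (4,500/well, DMEM with 0.5% FBS) were treated with compound at a single 50 µM final concentration, stimulated with 6 nM IGF for 20 min at 37 °C, and lysed. Phospho-Akt Ser473 was read by HTRF as 665/615 ratio ×10^4.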
Apoferritin bind: binds horse apoferritin like a general anesthetic | AID 485281 | Potency, µM (top dose mostly 77.5 µM), for inactives: at the highest dose activity change, negative = displacement, usual class: inhibitors | apoferritin/1-aminoanthracene competitive binding, fluorescence | 0.074% of 350,000 active | P02791; further: potency means the concentration at half of the fitted maximal effect; on the % scale 0 is the no-effect control and ±100 the full control effect; nearly all actives have a fitted effect of over 20% in size
Target sequence (P02791 2-175 limits assumed): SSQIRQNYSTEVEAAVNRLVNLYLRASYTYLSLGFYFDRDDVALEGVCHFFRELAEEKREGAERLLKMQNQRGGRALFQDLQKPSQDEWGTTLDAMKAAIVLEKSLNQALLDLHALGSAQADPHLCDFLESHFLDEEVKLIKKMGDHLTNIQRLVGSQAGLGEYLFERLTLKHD
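Apoferritin-based anesthetic binding model; compound displacement of fluorescent 1-AMA measured as endpoint fluorescence after 10 minutes at room temperature, scaled to free-ligand and complex controls.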
CCT modulator: changes cytosolic chaperonin activity; purified chaperonin ATPase assay, HTRF ADP detection, 30 min; activity change, % (concentration not given with the values), hits read low; 0.3% of 360,000 active; AID 651819; in the data active means activity change below about -30%; further: on the % scale 0 is the no-effect control and ±100 the full control effect
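Nucleotide hydrolysis assay: TRiC at 20–40 nM final (set by batch activity) with 10 uM ATP, 30 min at 37 °C, in presence of 76 uM compound. Detection by competitive ADP HTRF, 30 min ambient.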
Mito fusion yeast: blocks mitochondrial division or promotes mitochondrial fusion. Potency, µM (doses to about 46.1 µM), without a hit: at the top dose growth rescue (activation), actives largely listed as activators. S. cerevisiae fusion-defective mutant growth rescue, CellTiterGlo 48 h. 0.23% of 320,000 active; further: potency means the concentration at half of the fitted maximal effect; % of control where 0% means no effect; nearly all actives have a fitted effect of over 45% in size
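Luminescent cell viability in 1536-well qHTS format served as the measure of rescued growth in ts fusion-mutant S. cerevisiae cultured on non-fermentable YPEG for 48 hours at 37C.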
An asterisk follows results filed as active; [ ] = dose if it differs, or a comment. Unless noted, the call rests on the fitted dose curve; in most records, active means well fitted curve in the direction sought with a large enough effect; inconclusive means small, poorly fitted or top-dose-only effect, or another doubt; inactive means no such curve, though single readings can be large; an effect the other way counts as inactive or inconclusive.

What do the screens show for `C=Cn1ccnc1P(=S)(c1nccn1C=C)c1nccn1C=C`?
aSyn yeast inh: -13%; TDP43 rescue: -4%; pAkt inh: inactive; Apoferritin bind: -4%; CCT modulator: 0; Mito fusion yeast: 0%

Results for CC(=O)C[C@H](c1ccccc1)c1c(O)c2ccccc2oc1=O ?
Apoferritin bind: 3%

Results for Nc1ccc(N)cc1 ?
Apoferritin bind: -6%

How did COc1cc([C@@H]2c3cc4c(cc3[C@@H](O)[C@H]3COC(=O)[C@H]23)OCO4)cc(OC)c1O do in these assays?
aSyn yeast inh: -6%

What do the screens show for `O=C(N/N=C/c1c(O)n(CCC2=CCCCC2)c(=O)[nH]c1=O)c1ccccc1`?
aSyn yeast inh: -8%; TDP43 rescue: 1%; pAkt inh: inactive; Apoferritin bind: -2%; CCT modulator: -5; Mito fusion yeast: -1%

Results for CC(C)C12CN3CC(C(C)C)(CN(C1)C3c1cccnc1)C2=O (configuration not stated) ?
aSyn yeast inh: -1%; TDP43 rescue: -6%; pAkt inh: -108%*; Apoferritin bind: -10%; CCT modulator: -4; Mito fusion yeast: -2%

What do the screens show for `CC(C)(C)OC(=O)NCc1ccc(CNC(=O)c2[nH]cnc2C(=O)Nc2ccccc2F)cc1`?
aSyn yeast inh: 2%; TDP43 rescue: inconclusive; pAkt inh: inactive; CCT modulator: -2

How did COC(=O)[C@]1(C)CC[C@@]2(C)CC[C@@]3(C)C4=CC=C5C(=CC(=O)C(O)=C5C)[C@@]4(C)CC[C@@]3(C)C2C1 (some centres not stated) do in these assays?
Apoferritin bind: -24%

Results for Nc1ccc2c3c(cccc13)-c1ccccc1-2 ?
aSyn yeast inh: -13%; TDP43 rescue: 11µM*; pAkt inh: inactive; CCT modulator: -1

How did Cc1ccc(F)cc1NC(=O)c1ccc(Cn2nc(N3CCN(c4ccccc4)CC3)ccc2=O)o1 do in these assays?
TDP43 rescue: 25µM*; Apoferritin bind: -16%

Results for CC(=O)Nc1ccc(OC(=O)N2CCN(/[N+]([O-])=N/Oc3ccc([N+](=O)[O-])cc3[N+](=O)[O-])CC2)cc1 ?
aSyn yeast inh: -29%

What do the screens show for `c1ccc2c(c1)CSc1ccccc1N2`?
aSyn yeast inh: -5%; TDP43 rescue: 20µM*; pAkt inh: inactive; CCT modulator: -1

How did Cc1c(CCC(=O)N2CCCCC2)c(=O)oc2cc3occ(C(C)(C)C)c3cc12 do in these assays?
TDP43 rescue: inconclusive; Apoferritin bind: -5%

Results for CCC(=Nc1ccc(OC)cc1OC)c1c(O)n(C2CCCCC2)c(=O)[nH]c1=O ?
aSyn yeast inh: -12%; TDP43 rescue: 16µM*; pAkt inh: inactive; Apoferritin bind: -14%; CCT modulator: 0; Mito fusion yeast: 19%

What do the screens show for `Cc1cccc(-c2nc(CN3C(=O)CN=C(c4ccccc4)c4ccccc43)c(C)o2)c1`?
TDP43 rescue: 35µM*; Apoferritin bind: -15%

Results for N#Cc1c(Oc2cccc(OS(=O)(=O)CCCC(F)(F)F)c2)cccc1C(F)(F)F ?
Apoferritin bind: -8%

How did CCCCCCCCCC[n+]1cccc([C@@H]2CCCN2C)c1 do in these assays?
Apoferritin bind: -10%

How did CCOP(=O)(c1ccccc1)c1nc(-c2ccc(F)cc2)oc1N1CCCCC1 (configuration not stated) do in these assays?
aSyn yeast inh: 8%; TDP43 rescue: -22%; pAkt inh: -130%*; Apoferritin bind: inconclusive; CCT modulator: -9; Mito fusion yeast: 5%

How did Cc1oc(-c2ccccc2)nc1CN1C(=O)CN=C(c2ccccc2)c2ccccc21 do in these assays?
aSyn yeast inh: -7%; TDP43 rescue: inconclusive; pAkt inh: inactive; Apoferritin bind: inconclusive; CCT modulator: 1; Mito fusion yeast: 13µM*

What do the screens show for `CCCCN1C(=O)NC(=O)C2(Cc3c(nc4c(C)cccn4c3=O)N3CCc4ccccc4C32)C1=O` (configuration not stated)?
aSyn yeast inh: 18%; TDP43 rescue: 35µM*; pAkt inh: inactive; Apoferritin bind: -7%; CCT modulator: -1; Mito fusion yeast: inconclusive

How did CC1(O)CCN2C(=O)CCc3cccc1c32 (configuration not stated) do in these assays?
aSyn yeast inh: -7%[1.84 µM]; TDP43 rescue: 13µM*; pAkt inh: inactive; CCT modulator: -3; Mito fusion yeast: 5%

How did Cc1ccc(Cl)cc1N1CCN(c2ncnc3c2nc2n3CCCC2)CC1 do in these assays?
TDP43 rescue: 14µM*; Apoferritin bind: 2%

How did C=Cn1ccnc1P(=S)(c1nccn1C=C)C1CCCCC1 do in these assays?
aSyn yeast inh: -4%; TDP43 rescue: 0%; pAkt inh: inactive; Apoferritin bind: -8%; CCT modulator: -77*; Mito fusion yeast: -3%

Results for c1ccc(N2CCN(c3ncnc4c3nc3n4CCCC3)CC2)cc1 ?
TDP43 rescue: inconclusive; Apoferritin bind: 1%

How did C=C(C)[C@H]1Cc2c(ccc3c2O[C@@H]2COc4cc(OC)c(OC)cc4[C@@H]2C3=O)O1 do in these assays?
aSyn yeast inh: 1%; Mito fusion yeast: 18µM*

Results for c1ccc2c(c1)c1cccc3ccc4cccc2c4c31 ?
aSyn yeast inh: 11%; TDP43 rescue: inconclusive; pAkt inh: inactive; CCT modulator: 0; Mito fusion yeast: 9%

What do the screens show for `Nc1ccccc1N=Cc1c(O)n(CCC2=CCCCC2)c(=O)[nH]c1=O`?
aSyn yeast inh: 0%; TDP43 rescue: -10%; pAkt inh: -115%*; Apoferritin bind: -12%; CCT modulator: 2; Mito fusion yeast: 3%

Results for CC1(C(=O)O)CC12c1ccccc1-c1ccccc12 (configuration not stated) ?
aSyn yeast inh: -20%; TDP43 rescue: 3.2µM*; pAkt inh: inactive; CCT modulator: -2

What do the screens show for `Nc1ccc(-c2ccccc2)cc1`?
aSyn yeast inh: -2%; TDP43 rescue: 10%; pAkt inh: inactive; CCT modulator: -52*

How did CN1CCC2(CC1)c1ccccc1-c1ccccc12 do in these assays?
aSyn yeast inh: 0%; TDP43 rescue: 2%; pAkt inh: inactive; CCT modulator: -4

What do the screens show for `O=C(Nc1ccc(F)cc1F)c1cccn(Cc2ccccc2)c1=O`?
aSyn yeast inh: 5%; TDP43 rescue: 1%[9.22 µM]; pAkt inh: inactive; Apoferritin bind: -11%; CCT modulator: 1; Mito fusion yeast: -1%

How did Nc1ccc(C2(c3ccc(N)cc3)c3ccccc3-c3ccccc32)cc1 do in these assays?
aSyn yeast inh: 1%; TDP43 rescue: -2%; pAkt inh: inactive; Apoferritin bind: -11%; CCT modulator: 1; Mito fusion yeast: 25µM*
